Screening results as filed in PubChem BioAssay.
Compounds with a hit are over-represented: about 2.6% of the library has one in this group of screens.
Peg3 prom inh = Peg3 promoter-driven luciferase inhibitors, primary screen, cell-based, HeLa, luciferase luminescence. HeLa PEG-Prom luciferase reporter, overnight. inhibition, % at 20 µM. hit rate 1.7% among 360,000. AID 588405, 2011;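 active = inhibition of at least 50% at 20 µM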
Shn3 3UTR inh = reduction of Shn3 3'UTR firefly luciferase signal, primary screen, Schnurri-3 inhibitor project, cell-based, Clone20 osteoblasts, set 2 | Clone20 osteoblast Shn3 3'UTR firefly luciferase, 24 h | AID 588674, 2011 | inhibition, % at 12.5 µM | hit rate 0.52% among 360,000;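 active = mean inhibition of at least 75% with every replicate also reaching 75%; inconclusive = mean inhibition at least 75% but some replicate below; inactive = mean inhibition below 75%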
HIF-2a inh = HIF-2a reporter inhibitors, primary screen, luminescence, 786-0 RCC cells. hit rate 0.72% among 360,000. 786-0 RCC cells HIF-2a reporter, luciferase luminescence, overnight. AID 624352, 2012. inhibition, % at 18.8 µM;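 active = inhibition of the luminescence signal of 40% or more relative to plate controls, in a single-dose primary screen at 18.75 µM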
CF NFkB inh = inhibitors of PAF-induced NF-kB signaling, primary screen, cell-based, GFP fluorescence, uHTS. inhibition, % at 5 µM. AID 588850, 2011. KKLEB NF-kB-GFP reporter, GFP fluorescence overnight. hit rate 0.86% among 360,000;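 active = at least 50% inhibition at 5 µM, scaled per plate between neutral and stimulator controls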;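 note: PAF is a Pseudomonas aeruginosa culture filtrate used as stimulus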
KKLEB cytotox = cytotoxicity in KKLEB CF airway cells, primary screen, cytotoxicity control for CF NF-kB inhibitor project, cell-based, uHTS, fluorescence assay plates; KKLEB CF airway cells viability, ATPlite luminescence, overnight; hits give low values; cells stimulated with P. aeruginosa culture filtrate; activity change (cytotoxicity), % at 5 µM; hit rate 0.36% among 360,000; AID 602141, 2011;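 active = corrected activity change at or below -50% at 5 µM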
Of the large screens only hits and unclear results are named; the others gave an inactive call.

NS(=O)(=O)c1ccc(Oc2ccc(S(N)(=O)=O)cc2)cc1	none
CCOC(=O)c1c(C)[nH]c(C)c1C(=O)CSc1ncccn1	none
COc1ccc2[nH]c3c4c(ccc3c2c1)C(=O)C=CC4=O	Peg3 prom inh 117, Shn3 3UTR inh 96, HIF-2a inh 80, CF NFkB inh 64
CN(Cc1ccccc1)C1=CC(=[N+]2CCCC2)CC(C)(C)C1	Shn3 3UTR inh 88
COc1cc(NC(=O)c2cc(-c3ccc4c(c3)OCO4)on2)cc(OC)c1OC	none
O=S(=O)(Nc1ccc(O)c2ccccc12)c1cccs1	CF NFkB inh 86
CCCCOc1ccc(N2C(=O)CC(NCc3ccncc3)C2=O)cc1 (stereo not drawn)	none
c1ccc(-c2nnc(NC3=NCCC3)o2)cc1	none
O=c1cc(N=Nc2ccc(Cl)cc2)[nH]c(=O)[nH]1	Peg3 prom inh 111, CF NFkB inh 68
COc1cc(C(=O)NCC(=O)OCC(=O)N2CCc3ccccc32)cc(OC)c1OC	none
CC1(C(=O)Nc2ccc(Cl)cc2)Cc2c(-c3cccc(C(F)(F)F)c3)ccnc2O1 (stereo not drawn)	none
O=c1c2ccccc2oc2ccc(C#CC3(O)CCCCC3)cc12	KKLEB cytotox -57
O=c1[nH]c(CSc2nc3ccccc3s2)nc2ccccc12	none
NC1(C#Cc2ccc3c(=O)c4ccccc4sc3c2)CCCCC1	none
COc1cccc(C(=O)NCCC2=CCCCC2)c1	none
CC(C)(C)C(=O)NC(=S)NNC(=O)c1ccc(-c2ccccc2)cc1	Shn3 3UTR inh 94, CF NFkB inh 56
CN(CCNC(=O)c1c[nH]c2c1ccc1ccccc12)CCNC(=O)c1c[nH]c2c1ccc1ccccc12	Peg3 prom inh 97.2
O=C(Nc1ccc([N+](=O)[O-])cc1)C(c1ccccc1)c1ccccc1	Peg3 prom inh 52
Cc1ccc(-n2nnnc2SCC(=O)NCC2CCCO2)cc1C (stereo not drawn)	none
CCOc1cc(/C=C2\C(=O)N(c3nc(-c4ccc(Br)cc4)cs3)N=C2c2ccccc2)ccc1O	Peg3 prom inh 51
O=[N+]([O-])c1ccc(N2N=C(c3ccccc3)CC2c2ccccc2O)cc1 (stereo not drawn)	Peg3 prom inh 53
COc1ccc(N2CC(C(=O)Nc3nnc(SCC(=O)c4ccccc4)s3)CC2=O)cc1 (stereo not drawn)	none
CSc1ccccc1NC(=O)CN1C(=O)C2CC=CCC2C1=O (stereo not drawn)	none
Cc1ccc(S(=O)(=O)N2CCN(CC(=O)N/N=C\c3ccc(Cl)c([N+](=O)[O-])c3)CC2)cc1	Peg3 prom inh 68.7
CC(=O)N(C)c1ccc(OCC(O)Cn2c(C)nc3ccccc32)cc1 (stereo not drawn)	none
O=C1Nc2cc(C(=O)NCCCN3CCOCC3)ccc2S/C1=C/c1cccc(Cl)c1	Peg3 prom inh 107
COc1cccc(NC(=O)C2CCCN2C(=O)Nc2cccc(F)c2)c1 (stereo not drawn)	Peg3 prom inh 67
CCCCCc1cc(=O)oc2c(C(CCN(CC)CC)c3ccc(OC)cc3)c(OC)cc(OC)c12 (stereo not drawn)	Peg3 prom inh 101
Cc1cc[n+](CC[n+]2ccc(C)cc2)cc1	none
CN(Cc1cn[nH]c1-c1ccc2c(c1)OCO2)C1CCOCC1	none
COc1cccc(/C=N/NC(=O)c2cccc([N+](=O)[O-])c2)c1OS(=O)(=O)c1ccccc1	none
O=C(CNC(=S)N(Cc1ccccc1)Cc1ccccc1F)NCc1ccc(Cl)cc1	Peg3 prom inh 52.1
CC1(C)Oc2ccc3ccc(=O)oc3c2C[C@H]1O[C@@H]1O[C@H](CO)[C@@H](O)[C@H](O)[C@H]1O	none
COc1ccccc1-n1cc([C@@H]2C[C@H]3CN(c4ccccc4)C(=O)[C@]34CCCN24)cn1	Peg3 prom inh 97.6, Shn3 3UTR inh 97.5, CF NFkB inh 85.8, KKLEB cytotox -56.2
CN(C)CCNC(=O)c1ccc(Sc2ccc(Br)cc2)c([N+](=O)[O-])c1	Peg3 prom inh 94
COc1ccc(C)cc1NC(=O)NC1CCCc2ccccc21 (stereo not drawn)	Peg3 prom inh 54.5
CC(C)(C)OC(=O)NCc1ccc(CNC(=O)c2nc[nH]c2C(=O)N2CCN(c3ccccc3)CC2)cc1	none
Cc1ccc(-n2ncc3c(N4CCN(c5ccccc5)CC4)ncnc32)c(C)c1	Peg3 prom inh 96.6
COCCN(C(=O)Cc1cccs1)C(C(=O)NC1CCCC1)c1cc(OC)c(OC)c(OC)c1 (stereo not drawn)	none
COc1ccc(N(C)S(=O)(=O)c2cccc(C(=O)OCC(=O)N3CC(C)CC(C)C3)c2)cc1 (stereo not drawn)	none
COc1ccc(-c2nn(-c3ccccc3)cc2/C=N/O)cc1OC	none
COC(=O)c1[nH]c2ccc(Cl)cc2c1NC(=O)CCN1CCN(C2CCCCC2)CC1	none
CCOc1cc(CNCc2ccccc2)ccc1OCc1ccc(Cl)cc1	Shn3 3UTR inh 92
COc1cc(C(=O)NC2CCN(C)CC2)ccc1Nc1ncc2c(n1)N(Cc1ccccc1)CCC(=O)N2C	none
Cn1c(=O)n(C)c2cc(S(=O)(=O)NCCO)ccc21	none
O=C(C[C@H]1C/C=C\CC[C@@H](Cc2ccc(F)cc2)C(=O)O[C@H](c2ccccc2)CNC1=O)N[C@H](CO)Cc1ccccc1	Peg3 prom inh 81
Cc1ccc(-n2nnnc2SCC(=O)Nc2ccc3c(c2)OCCO3)cc1C	none
COc1cc(C2Oc3ccccc3C=C2[N+](=O)[O-])cc(OC)c1OC (stereo not drawn)	Peg3 prom inh 52
COc1cc2[nH]c3c(N4CCN(c5ccccn5)CC4)ncnc3c2cc1OC	Peg3 prom inh 100
CCC(=O)N(c1nnc(SCC(=O)NN2C(=O)NC3(CCC(C)CC3)C2=O)s1)C1CC1 (stereo not drawn)	none
COc1c(C)cc(Br)cc1C(=O)Nc1ccc(S(N)(=O)=O)cc1	none
CN(C)c1ccc(C(C(=O)NC2CCCC2)N(C(=O)c2csnn2)C2CC2)cc1 (stereo not drawn)	none
COCCn1c(SCC(=O)/C=C2\N(C)c3ccccc3C2(C)C)nnc1-c1ccncc1	Shn3 3UTR inh 89
CCCNC(=O)c1cc2c(c(-c3cccc(-c4ccc(F)cc4)c3)n1)[C@H](CCO)N(S(=O)C(C)(C)C)C2 (stereo partly drawn)	Peg3 prom inh 51
C=CCn1c(C)nnc1SCC(=O)N1CCN(S(=O)(=O)c2ccccc2)CC1	none
CCC(Cc1ccccc1)NC(=O)C1CCC(CNc2c(N3CCCC3)c(=O)c2=O)CC1 (stereo not drawn)	none
CCOc1ccccc1NC(=O)c1cc(-c2cc(OC)c(OC)c(OC)c2)nc2ccccc12	none
CC1(C)CC(N2CCN(c3ccccc3)CC2)=CC(=[N+]2CCCC2)C1	Shn3 3UTR inh 86
CCOC(=O)c1ccccc1NC(=O)COC(=O)CSC(C)C(=O)Nc1cc(C)on1 (stereo not drawn)	none
COc1cc2c3nnc(-c4ccc(F)cc4)c-3cn(Cc3ccccc3F)c2cc1OC	Peg3 prom inh 110
CCN(CC)CCNc1cc(C)nc2c1C(=O)C(=O)C=C2N1CCCCC1	Peg3 prom inh 74
COc1cc(C(=O)NC2CCN(C)CC2)ccc1Nc1ncc2c(n1)N(C1CCCCC1)CCC(=O)N2C	Peg3 prom inh 91
CC(=O)c1ccc(NC(=O)COC(=O)c2c3c(nc4ccccc24)/C(=C\c2cccs2)CCC3)cc1	Peg3 prom inh 56
